Target: Cyclin-dependent kinase 2 (Homo sapiens) + Cyclin-A2 (Homo sapiens) (UniProt P20248+P24941)
Assay: CDK2/cyclin A inhibitors, off-target check, dose response, selectivity assay for Dyrk1A inhibitor project, biochemical, dry powder, set 3 (AID 651681)
Conditions: CDK2/cyclin A ADP-Glo luminescence, histone H1 peptide; series mostly up to 10 µM; inhibition: at the top concentration;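 active means compound with fitted CDK2 half-maximal potency at or below twice its top tested dose; inconclusive means flat curve near 30 to 70% inhibition, or poor fit; inactive means the rest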

Chain of Cyclin-dependent kinase 2 (Homo sapiens) + Cyclin-A2 (Homo sapiens) (P20248 whole entry, looked up, one chain of several): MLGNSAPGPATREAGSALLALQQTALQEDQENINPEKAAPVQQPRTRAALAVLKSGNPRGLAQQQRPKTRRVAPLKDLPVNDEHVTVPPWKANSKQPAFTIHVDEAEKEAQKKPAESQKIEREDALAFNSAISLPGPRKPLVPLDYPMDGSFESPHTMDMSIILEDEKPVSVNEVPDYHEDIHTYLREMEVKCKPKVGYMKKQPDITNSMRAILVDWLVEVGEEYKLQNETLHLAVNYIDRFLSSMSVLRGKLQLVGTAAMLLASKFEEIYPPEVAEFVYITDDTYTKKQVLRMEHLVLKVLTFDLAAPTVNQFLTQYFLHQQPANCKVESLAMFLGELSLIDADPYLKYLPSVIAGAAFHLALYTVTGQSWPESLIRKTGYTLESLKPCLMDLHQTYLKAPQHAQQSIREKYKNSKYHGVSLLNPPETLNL

inhibition, inactive:
COc1ccc2nc(NC(=O)C3CCN(S(=O)(=O)c4cccc5nsnc45)CC3)sc2c1 2%, CN(CC(=O)Nc1nccs1)S(=O)(=O)c1ccc(Cl)cc1 8.85%, COc1ccc(OC)c(C2=Nn3c(nnc3-c3ccccn3)SC2)c1 4.06%, COc1ccc2c(Cl)c(C(=O)NCc3cccnc3)sc2c1 -2.3%

Source: PubChem BioAssay AID651681 (Broad Institute, 2012)
